This note sets out measurements from ChEMBL document CHEMBL2218924, “A broad activity screen in support of a chemogenomic map for kinase signalling research and drug discovery” (Biochem J, 2013).

The target of assay [1] is Mitogen-activated protein kinase 10 (Homo sapiens) (UniProt P53779). Conditions: at 10 µM.
The target of assay [2] is Vascular endothelial growth factor receptor 2 (Homo sapiens) (UniProt P35968). Conditions: at 1 µM.
Assay [3] has the same target. The settings on record: at 10 µM.
The target of assay [4] is LIM domain kinase 1 (Homo sapiens) (UniProt P53667). The settings on record: at 1 µM.
Chain of LIM domain kinase 1 (Homo sapiens) (P53667 whole entry, looked up, the tested form may be a part): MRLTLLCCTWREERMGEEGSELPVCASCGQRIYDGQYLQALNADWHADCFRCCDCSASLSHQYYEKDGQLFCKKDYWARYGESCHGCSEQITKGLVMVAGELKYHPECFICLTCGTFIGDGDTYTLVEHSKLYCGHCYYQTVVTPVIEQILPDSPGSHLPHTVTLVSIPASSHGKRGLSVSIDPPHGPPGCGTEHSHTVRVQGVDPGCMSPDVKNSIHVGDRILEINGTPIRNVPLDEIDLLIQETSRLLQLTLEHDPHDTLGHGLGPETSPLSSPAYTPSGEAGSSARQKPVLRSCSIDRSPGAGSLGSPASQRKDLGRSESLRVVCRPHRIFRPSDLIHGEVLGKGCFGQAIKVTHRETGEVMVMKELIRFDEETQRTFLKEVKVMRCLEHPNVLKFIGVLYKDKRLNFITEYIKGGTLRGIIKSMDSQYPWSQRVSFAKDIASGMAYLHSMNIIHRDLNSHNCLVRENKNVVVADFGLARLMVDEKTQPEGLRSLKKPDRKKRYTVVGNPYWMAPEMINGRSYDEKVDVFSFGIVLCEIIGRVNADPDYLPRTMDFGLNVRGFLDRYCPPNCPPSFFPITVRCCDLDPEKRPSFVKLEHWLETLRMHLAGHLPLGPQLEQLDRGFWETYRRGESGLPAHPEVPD
The target is the same in assay [5]. The settings on record: at 10 µM.
The target of assay [6] is T1, Serine/threonine-protein kinase STK11 (Homo sapiens) (UniProt Q15831).
T1 sequence (whole entry): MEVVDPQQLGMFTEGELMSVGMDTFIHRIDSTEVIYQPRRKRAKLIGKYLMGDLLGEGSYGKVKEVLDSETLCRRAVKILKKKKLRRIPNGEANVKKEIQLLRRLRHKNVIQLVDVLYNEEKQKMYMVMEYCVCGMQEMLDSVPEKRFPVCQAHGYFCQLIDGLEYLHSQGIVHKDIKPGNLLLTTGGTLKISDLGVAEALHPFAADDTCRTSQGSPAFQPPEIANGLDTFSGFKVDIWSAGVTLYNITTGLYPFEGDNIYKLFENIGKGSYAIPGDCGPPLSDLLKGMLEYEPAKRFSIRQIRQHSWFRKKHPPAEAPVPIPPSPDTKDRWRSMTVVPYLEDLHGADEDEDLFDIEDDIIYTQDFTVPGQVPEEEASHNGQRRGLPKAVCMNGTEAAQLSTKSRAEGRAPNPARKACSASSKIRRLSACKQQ
Conditions: at 1 µM.

Assay [7] addresses T1, Serine/threonine-protein kinase STK11 (Homo sapiens). The settings on record: at 10 µM.
For assay [8], the target named is Serine/threonine-protein kinase 10 (Homo sapiens) (UniProt O94804). Conditions: at 1 µM.
Assay [9] has the same target. Conditions: at 10 µM.
Assay [10] has as its target Tyrosine-protein kinase Lck (Homo sapiens) (UniProt P06239). The settings on record: at 1 µM.
Assay [11] shares this target. Conditions: at 10 µM.
For assay [12] the target is unchanged. The settings on record: at 1 µM. This is another data set of the same source.
Assay [13] has the same target. Conditions: at 10 µM. This is another data set of the same source.
Assay [14] concerns the target Tyrosine-protein kinase Lyn (Homo sapiens) (UniProt P07948). Conditions: at 1 µM.
For assay [15] the target is unchanged. Conditions: at 10 µM.
Assay [16] addresses Mitogen-activated protein kinase 3 (Homo sapiens) (UniProt P27361). The settings on record: at 1 µM.
For assay [17] the target is unchanged. The settings on record: at 10 µM.
The target of assay [18] is Mitogen-activated protein kinase 1 (Homo sapiens) (UniProt P28482). Conditions: at 1 µM.
Chain of Mitogen-activated protein kinase 1 (Homo sapiens) (P28482 whole entry): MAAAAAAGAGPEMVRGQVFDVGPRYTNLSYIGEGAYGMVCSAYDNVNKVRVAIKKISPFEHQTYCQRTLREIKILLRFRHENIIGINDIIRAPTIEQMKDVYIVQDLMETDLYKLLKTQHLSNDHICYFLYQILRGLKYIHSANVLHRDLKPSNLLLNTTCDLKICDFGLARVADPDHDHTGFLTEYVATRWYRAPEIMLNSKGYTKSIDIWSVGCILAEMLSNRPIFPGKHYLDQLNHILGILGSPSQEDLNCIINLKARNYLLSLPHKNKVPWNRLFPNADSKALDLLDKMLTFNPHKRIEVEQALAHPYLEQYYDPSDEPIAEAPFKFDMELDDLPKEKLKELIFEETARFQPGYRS
For assay [19] the target is unchanged. The settings on record: at 10 µM.
The target of assay [20] is MAP kinase-activated protein kinase 2 (Homo sapiens) (UniProt P49137). Conditions: at 1 µM.
Chain of MAP kinase-activated protein kinase 2 (Homo sapiens) (P49137 whole entry, looked up): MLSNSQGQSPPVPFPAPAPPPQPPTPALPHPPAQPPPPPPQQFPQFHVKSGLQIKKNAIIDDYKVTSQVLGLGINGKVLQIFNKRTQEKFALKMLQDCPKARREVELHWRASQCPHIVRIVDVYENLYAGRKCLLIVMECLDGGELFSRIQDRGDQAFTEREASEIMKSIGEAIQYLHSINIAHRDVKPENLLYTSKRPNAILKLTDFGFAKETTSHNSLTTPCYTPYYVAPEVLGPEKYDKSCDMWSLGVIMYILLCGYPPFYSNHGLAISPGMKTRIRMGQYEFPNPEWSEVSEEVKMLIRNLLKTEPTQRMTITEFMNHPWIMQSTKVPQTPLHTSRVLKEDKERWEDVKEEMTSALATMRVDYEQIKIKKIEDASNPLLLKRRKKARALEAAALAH

Chain of Vascular endothelial growth factor receptor 2 (Homo sapiens) (P35968 whole entry): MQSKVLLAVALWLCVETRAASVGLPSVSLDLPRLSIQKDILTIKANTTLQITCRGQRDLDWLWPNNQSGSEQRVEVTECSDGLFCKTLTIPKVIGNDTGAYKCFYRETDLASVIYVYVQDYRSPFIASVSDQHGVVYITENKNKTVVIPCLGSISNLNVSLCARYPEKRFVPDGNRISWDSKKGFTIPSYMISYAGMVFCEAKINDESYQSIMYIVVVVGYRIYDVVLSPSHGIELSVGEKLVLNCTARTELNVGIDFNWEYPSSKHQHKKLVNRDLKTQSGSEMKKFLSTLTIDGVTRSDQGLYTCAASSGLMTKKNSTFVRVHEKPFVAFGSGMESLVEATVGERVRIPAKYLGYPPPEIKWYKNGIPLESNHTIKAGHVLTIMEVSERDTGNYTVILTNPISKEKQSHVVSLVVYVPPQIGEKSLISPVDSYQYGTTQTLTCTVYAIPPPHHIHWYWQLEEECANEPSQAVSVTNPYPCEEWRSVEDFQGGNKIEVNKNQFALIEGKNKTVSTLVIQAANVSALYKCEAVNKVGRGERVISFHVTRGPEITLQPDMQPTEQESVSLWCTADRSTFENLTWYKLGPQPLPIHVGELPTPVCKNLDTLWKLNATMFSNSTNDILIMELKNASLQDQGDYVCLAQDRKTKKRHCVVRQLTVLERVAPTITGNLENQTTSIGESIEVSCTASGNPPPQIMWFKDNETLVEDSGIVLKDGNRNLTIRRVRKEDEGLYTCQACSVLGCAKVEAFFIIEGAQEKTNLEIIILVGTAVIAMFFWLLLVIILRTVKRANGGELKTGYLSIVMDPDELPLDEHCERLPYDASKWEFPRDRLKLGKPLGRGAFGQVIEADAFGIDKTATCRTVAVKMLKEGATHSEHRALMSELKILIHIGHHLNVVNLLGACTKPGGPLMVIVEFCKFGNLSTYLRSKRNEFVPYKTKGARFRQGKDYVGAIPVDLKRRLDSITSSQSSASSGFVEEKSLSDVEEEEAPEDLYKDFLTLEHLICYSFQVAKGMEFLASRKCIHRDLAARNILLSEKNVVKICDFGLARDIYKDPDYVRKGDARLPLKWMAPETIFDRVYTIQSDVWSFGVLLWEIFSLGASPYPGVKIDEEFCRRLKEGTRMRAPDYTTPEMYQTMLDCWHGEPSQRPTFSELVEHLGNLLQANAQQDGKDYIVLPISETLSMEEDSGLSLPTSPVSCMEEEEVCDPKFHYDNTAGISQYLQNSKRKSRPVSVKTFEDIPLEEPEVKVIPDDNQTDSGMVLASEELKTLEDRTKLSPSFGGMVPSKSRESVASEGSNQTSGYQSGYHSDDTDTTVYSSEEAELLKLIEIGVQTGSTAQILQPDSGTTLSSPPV
Chain of Mitogen-activated protein kinase 3 (Homo sapiens) (P27361 whole entry): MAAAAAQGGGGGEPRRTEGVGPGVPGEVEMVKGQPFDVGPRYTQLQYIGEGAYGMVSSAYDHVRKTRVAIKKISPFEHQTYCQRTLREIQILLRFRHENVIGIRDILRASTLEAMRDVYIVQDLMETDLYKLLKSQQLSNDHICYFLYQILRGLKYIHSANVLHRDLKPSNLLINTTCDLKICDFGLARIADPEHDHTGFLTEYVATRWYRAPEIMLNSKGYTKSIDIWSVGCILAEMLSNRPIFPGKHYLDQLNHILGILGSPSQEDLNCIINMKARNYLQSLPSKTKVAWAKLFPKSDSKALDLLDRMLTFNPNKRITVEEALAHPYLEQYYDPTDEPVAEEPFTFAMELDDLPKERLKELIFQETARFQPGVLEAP
Chain of Tyrosine-protein kinase Lck (Homo sapiens) (P06239 2-509 limits assumed): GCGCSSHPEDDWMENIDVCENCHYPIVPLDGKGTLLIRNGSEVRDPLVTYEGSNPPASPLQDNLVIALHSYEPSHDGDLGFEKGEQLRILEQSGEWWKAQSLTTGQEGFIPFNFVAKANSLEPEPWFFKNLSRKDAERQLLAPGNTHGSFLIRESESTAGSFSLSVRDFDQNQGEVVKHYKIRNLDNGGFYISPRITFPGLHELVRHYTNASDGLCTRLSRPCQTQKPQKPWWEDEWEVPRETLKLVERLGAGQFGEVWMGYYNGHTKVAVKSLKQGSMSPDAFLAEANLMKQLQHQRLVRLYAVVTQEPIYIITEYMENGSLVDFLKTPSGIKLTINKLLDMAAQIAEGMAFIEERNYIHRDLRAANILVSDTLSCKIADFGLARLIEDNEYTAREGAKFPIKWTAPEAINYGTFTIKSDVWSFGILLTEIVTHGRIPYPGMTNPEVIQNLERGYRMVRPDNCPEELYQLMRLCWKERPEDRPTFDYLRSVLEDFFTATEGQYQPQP
Chain of Tyrosine-protein kinase Lyn (Homo sapiens) (P07948 2-512 limits assumed): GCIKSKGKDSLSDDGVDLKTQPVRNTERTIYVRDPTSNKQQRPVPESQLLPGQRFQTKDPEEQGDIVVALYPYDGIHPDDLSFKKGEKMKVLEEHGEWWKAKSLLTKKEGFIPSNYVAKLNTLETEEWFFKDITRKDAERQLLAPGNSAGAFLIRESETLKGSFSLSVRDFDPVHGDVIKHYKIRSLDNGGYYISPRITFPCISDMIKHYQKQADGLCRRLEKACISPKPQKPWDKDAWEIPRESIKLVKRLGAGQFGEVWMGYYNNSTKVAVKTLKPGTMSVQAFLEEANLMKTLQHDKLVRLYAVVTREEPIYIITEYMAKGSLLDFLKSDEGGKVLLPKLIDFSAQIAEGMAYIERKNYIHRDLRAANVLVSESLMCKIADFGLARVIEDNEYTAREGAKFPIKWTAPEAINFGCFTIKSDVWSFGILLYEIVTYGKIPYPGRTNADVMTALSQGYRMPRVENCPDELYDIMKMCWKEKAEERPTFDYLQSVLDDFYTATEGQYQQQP
Chain of Mitogen-activated protein kinase 10 (Homo sapiens) (P53779 whole entry): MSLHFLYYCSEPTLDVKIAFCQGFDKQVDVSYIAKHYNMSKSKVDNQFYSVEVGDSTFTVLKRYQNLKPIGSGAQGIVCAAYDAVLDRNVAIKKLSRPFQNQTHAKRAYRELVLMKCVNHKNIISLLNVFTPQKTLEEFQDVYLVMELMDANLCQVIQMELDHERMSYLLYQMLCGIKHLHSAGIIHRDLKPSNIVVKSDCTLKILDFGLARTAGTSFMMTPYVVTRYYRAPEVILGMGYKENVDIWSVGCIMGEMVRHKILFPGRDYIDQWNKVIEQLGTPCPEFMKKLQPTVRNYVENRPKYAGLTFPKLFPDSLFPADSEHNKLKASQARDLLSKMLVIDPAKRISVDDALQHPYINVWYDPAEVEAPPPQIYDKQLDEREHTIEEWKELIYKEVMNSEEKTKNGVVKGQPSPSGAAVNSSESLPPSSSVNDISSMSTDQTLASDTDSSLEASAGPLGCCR

In the case of `Nc1n[nH]c2nnc(-c3c(-c4ccccc4)nn4ccccc34)cc12`, the residual activity was 0% in assay [1]; 86% in assay [2]; 59% in [3]; 82% in [4]; 85% in assay [5]; 91% in [6]. Also, the residual activity in [7] was 94%; in [8], 80%; in assay [9], 29%; in assay [10] it was 88%; in assay [11], 58%; in assay [12], 94%. Also, the residual activity in [13] was 68%; in [14] it was 66%; in assay [15], 33%; in assay [16] it was 21%; in assay [17], 3%; in assay [18], 68%. Besides, the residual activity in [19] was found to be 13%; in [20], 102%.
Regarding `O=C1NC(=O)c2cc(Nc3ccc(F)cc3)c(Nc3ccc(F)cc3)cc21`, the residual activity in [2] turned out to be 99%; in assay [3], 61%; in assay [4], 100%; in assay [5] it was 91%; in [6] it was 102%; in [7], 93%. The residual activity amounted to 89% in assay [8]; 32% in assay [9]; 103% in assay [10]; 26% in assay [11]; 77% in [12]; 44% in assay [13]. The residual activity in [14] is 35%; in [15], 7%; in [16], 79%; in [17], 57%; in [18], 103%; in assay [19] it was 99%. In addition, the residual activity in assay [20] is 90%.
For `c1ccc(-c2n[nH]c3c2oc2ccccc23)cc1`, the residual activity in [1] came out at 32%; in assay [2] it was 5%; in [3], 3%; in assay [4], 88%; in assay [5] it was 64%; in [8], 92%. Besides, the residual activity came out at 70% in assay [9]; 68% in assay [14]; 30% in assay [15]; 86% in [16]; 80% in assay [17].
Regarding `CCN(CC)CCCCN1c2ccccc2Oc2ccc(Cl)cc21`, the residual activity in [1] amounted to 137%; in assay [2] it was 112%; in assay [3], 104%; in assay [4], 133%; in [5], 98%; in [6], 103%. Also, the residual activity in [7] worked out at 94%; in assay [8] it was 110%; in assay [9], 100%; in [10], 84%; in assay [11] it was 120%; in assay [12] it was 101%. Also, the residual activity in assay [13] amounted to 64%; in assay [14], 102%; in [15] it was 67%; in assay [16], 112%; in [17] it was 114%; in [18] it was 116%. In addition, the residual activity in assay [19] turned out to be 104%; in assay [20], 115%.
In the case of `O=C(Nc1cccc(Nc2cc(Nc3cccc(C(F)(F)F)c3)ncn2)c1)C1CC1`, the residual activity in assay [1] was determined as 52%; in [2] it was 96%; in assay [3], 75%; in assay [4], 87%; in assay [5], 31%; in [6], 102%. Further, the residual activity in assay [7] came to 96%; in assay [8], 92%; in [9], 57%; in [10] it was 72%; in assay [11], 29%; in [12] it was 85%. For the same molecule, the residual activity amounted to 81% in assay [13]; 62% in [14]; 18% in assay [15]; 96% in assay [16]; 85% in [17]; 102% in [18]. The residual activity is 103% in [19] and 89% in [20].
With `CCN(CC)C(=O)c1ccc(Nc2nc(OCC3CCCCC3)c3nc[nH]c3n2)cc1`, the residual activity in assay [1] was -4%; in [2], 33%; in assay [3], 3%; in assay [4], 39%; in assay [5], 10%; in assay [8], 45%. In addition, the residual activity was 13% in assay [9]; 10% in assay [10]; 3% in assay [11]; 20% in assay [12]; 7% in assay [13]; 20% in assay [14]. The residual activity came out at 1% in [15]; 29% in [17]; 99% in assay [18]; 42% in assay [19]; 81% in [20].
With `CC(C)n1cnc2/c(=N/c3cccc(Cl)c3)nc(NCCO)[nH]c21`, the residual activity in [1] was 60%; in assay [2], 85%; in [3], 53%; in assay [4], 96%; in [5], 80%; in [6] it was 96%. Moreover, the residual activity amounted to 81% in assay [7]; 89% in [8]; 47% in assay [9]; 48% in assay [10]; 37% in assay [11]; 86% in assay [12]. Also, the residual activity turned out to be 40% in [13]; 20% in assay [14]; 2% in assay [15]; 92% in [16]; 77% in [17]; 117% in assay [18]. The residual activity in [19] was 78%; in [20] it was 91%.
As for `N#CCCc1ccc2c(c1)-c1[nH]c3ccc([N+](=O)[O-])cc3c1CC(=O)N2`, the residual activity in assay [1] is 43%; in assay [2] it was 30%; in assay [3], 13%; in assay [8], 57%; in assay [9] it was 58%; in [10], 14%. Moreover, the residual activity in assay [11] is 13%; in assay [12] it was 24%; in assay [13] it was 23%; in assay [14], 5%; in [15] it was 0%; in assay [16] it was 58%. Moreover, the figures for the residual activity in [17], in assay [19] and in [20] were 34%, 51% and 57%, respectively.
For `CO[C@H]1[C@@H](OC)C[C@H](C)[C@@H](OC)C2=CC(=O)C=C(NC(=O)/C(C)=C/C=C/[C@H](OC)[C@@H](OC(N)=O)/C(C)=C/[C@@H]1C)C2=O`, the residual activity in [1] came to 110%; in assay [2] it was 97%; in assay [3] it was 87%; in assay [4] it was 109%; in assay [5] it was 90%; in assay [6], 97%. Besides, the residual activity in assay [7] was found to be 90%; in assay [8] it was 100%; in assay [10], 142%; in assay [11], 86%; in assay [12], 93%; in [13] it was 85%. Moreover, the residual activity in assay [14] was 85%; in [15], 57%; in assay [16], 88%; in assay [17], 89%; in assay [18] it was 105%; in assay [19] it was 97%. Also, the residual activity in assay [20] came out at 101%.
Consider `N#CC(C#N)=C(N)/C(C#N)=C/c1ccc(O)cc1`, for which the residual activity in [1] is 88%; in [3], 92%; in assay [8], 98%; in assay [9], 96%; in [14], 93%; in [15] it was 70%. Further, the residual activity in assay [18] stood at 118%; in assay [20] it was 94%.
For the molecule `c1ccc2c(-c3ccncc3)c[nH]c2c1`, the residual activity is 100% in assay [2]; 78% in [3]; 98% in [4]; 64% in [5]; 100% in [6]; 90% in assay [7]. Also, the residual activity turned out to be 86% in [8]; 54% in assay [9]; 102% in [10]; 79% in assay [11]; 94% in [12]; 101% in assay [13]. For the same molecule, the residual activity in [14] was 105%; in assay [15], 91%; in assay [16], 77%; in assay [17], 87%; in assay [18], 101%; in assay [19], 99%. For the same molecule, in assay [20], the residual activity is 90%.
Turning to `Cc1nc(-c2ccccc2)c(-c2ccncc2)o1`, the residual activity in [1] turned out to be 19%; in [2] it was 95%; in [3] it was 78%; in [4], 106%; in assay [5] it was 86%; in assay [6] it was 111%. The residual activity in [7] turned out to be 100%; in [8], 119%; in [9] it was 105%; in [10], 92%; in assay [11], 59%; in [12], 45%. Moreover, the residual activity in [13] came out at 42%; in [14] it was 0%; in assay [15], 0%; in assay [16], 116%; in assay [17], 97%; in assay [18], 118%. The residual activity in [19] is 100%; in assay [20] it was 95%.
As to `Nc1cccc(-c2cc3c(Oc4cccc(O)c4)ncnc3[nH]2)c1`, the residual activity turned out to be 57% in assay [1]; 5% in [2]; 2% in assay [3]; 14% in assay [4]; 4% in [5]; 67% in [6]. Besides, the residual activity was 11% in assay [7]; 34% in assay [8]; 9% in assay [9]; 3% in assay [10]; 7% in assay [11]; 4% in assay [12]. The residual activity in assay [13] was 0%; in assay [14], 2%; in assay [15] it was -1%; in [18], 120%; in assay [19], 83%; in assay [20], 71%.
For `Cc1cc(Nc2nc(-c3ccccc3)nc3ccccc23)n[nH]1`, the residual activity in [1] was found to be 12%; in assay [2], 5%; in assay [3] it was 1%; in assay [4], 51%; in assay [5], 18%; in [7], 71%. For the same molecule, the residual activity was determined as 50% in assay [8]; 10% in assay [9]; 23% in [10]; 6% in assay [11]; 36% in [12]; 13% in assay [13]. Besides, the residual activity in [14] came to 9%; in assay [15] it was 4%; in assay [18] it was 106%.
Consider `O=C1Nc2ccccc2/C1=C1/Nc2ccccc2/C1=N\OCCC(O)CO` (stereo unspecified), for which the residual activity in assay [1] is 20%; in assay [2], 3%; in [3] it was 1%; in [4], 42%; in assay [5], 33%; in assay [6], 30%. Moreover, the residual activity was determined as 3% in assay [7]; 62% in [8]; 70% in assay [9]; 4% in assay [10]; 5% in assay [11]; 5% in assay [12]. In addition, the residual activity in assay [13] is 8%; in assay [14], 4%; in assay [15], -1%; in assay [18] it was 108%; in assay [20], 78%.
Consider `C[C@@H](N)[C@H]1CC[C@H](C(=O)Nc2ccncc2)CC1`, for which the residual activity in [1] amounted to 86%; in assay [2], 113%; in [3] it was 108%; in assay [5], 89%; in [6], 97%; in assay [7], 96%. Besides, the residual activity in [9] was found to be 59%; in assay [14] it was 99%; in assay [15], 100%; in [16], 113%; in assay [17] it was 109%; in assay [18] it was 102%. The residual activity in [19] stood at 105%.
